The values that follow come from PubChem BioAssay AID1259313 (Sanford-Burnham Center for Chemical Genomics, 2017).

Among all 340,000 compounds or so, about 8,500 (2.5%) were called active.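 How the source made its calls: active means melting temperature shift of at least 10% of the positive control shift, at one fixed dose; inactive means the rest.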 The sample as a whole holds a higher share of actives than the screen did.

The subject of the experiment is Glutamate receptor ionotropic, NMDA 3A (GRIN3A) ligand-binding domain. Description: NR3A LBD thermal stabilization by compounds – biophysical, differential scanning fluorimetry, uHTS, primary screen (AID 1259313). The settings on record: at 25 µM, hits give high values, 0% = protein alone, 100% = glycine-bound protein. (In general: Differential scanning fluorimetry follows unfolding on heating by fluorescence.)
With `CC(=O)Nc1ccc(C(=O)CSc2nc3ccc(C)cc3[nH]2)cc1`, the Tm shift relative to glycine control is -17.4% (inactive).
Regarding `Nc1nonc1-n1nnc(C(=O)N/N=C\c2ccncc2)c1CN1CCCCC1`, the Tm shift relative to glycine control is 0.45% (inactive).
With `Cc1noc(C)c1-c1ccc2ncnc(NC(C)c3ccco3)c2c1` (centres undefined) the figure was -0.81% (inactive); with `O=C(CN1C(=O)C2C3C=CC(C3)C2C1=O)Nc1nc(-c2ccccn2)cs1` (centres undefined), 17.6% (active).
As for `NS(=O)(=O)c1cc(C(=O)NCCOc2ccccc2)c(Cl)cc1Cl`, the figure is -0.6% (inactive); as for `Cc1ccc2[nH]cc(CCNC(=O)C3CCCCC3)c2c1`, 1.08% (inactive); as for `COc1ccc(CC(=O)NCc2nnc(SCC(=O)Nc3nccs3)n2C)cc1`, 0.45% (inactive).
Turning to `CN(C)CCCNC(=S)NCc1ccc(Cl)cc1`, the Tm shift relative to glycine control was 2.67% (inactive).
As for `Cc1cc2c(=O)n(C)c(SCC(=O)c3cc4ccccc4o3)nc2s1`, the figure is -0.65% (inactive).
As for `CCOc1cnc(C(=O)NNC(=O)c2ccccc2Br)o1`, the figure is -1.85% (inactive).
Turning to `COC(=O)c1c(NC(C)=O)sc(C(=O)Nc2ccccc2OC)c1C`, the Tm shift relative to glycine control was -3.42% (inactive).
In the case of `CC(C(=O)Nc1ccc(S(=O)(=O)N2CCCC2)cc1)N(C)Cc1ccc(F)cc1` (centres undefined), the Tm shift relative to glycine control was -1.56% (inactive).
As for `N#C/C(=C(/O)COC(=O)COc1ccc(Cl)cc1)c1nc2ccccc2[nH]1`, the figure is 7.42% (inactive); as for `Cc1cc(C)cc(NS(=O)(=O)Cc2ccccc2)c1`, 1.07% (inactive); as for `N#CCCN(C(=O)COC(=O)C1CCN(c2ccc(C(F)(F)F)cn2)CC1)c1ccc(F)cc1`, 1.13% (inactive).
As for `Cc1cc(Cl)ccc1OCCCC(=O)NCc1ccncc1`, the figure is 21.3% (active).
As for `COc1ccccc1N(CC(=O)Nc1c(C)n(C)n(-c2ccccc2)c1=O)S(=O)(=O)c1ccccc1`, the figure is -1.61% (inactive); as for `O=C(NCc1ccco1)C(c1ccncc1)N(C(=O)Cn1nnc2ccccc21)c1ccccc1` (centres undefined), -1.69% (inactive).
In the case of `CC(C)Oc1ccc(CC(=O)NNC(=S)Nc2ccc(Br)cc2)cc1`, the Tm shift relative to glycine control is -3.79% (inactive).
As for `Cc1cc(NC(=O)c2cc3ccccc3o2)no1`, the figure is 2.81% (inactive).
With `O=C(Nc1ccc2oc(-c3ccccc3F)nc2c1)c1ccco1` the figure was -4.92% (inactive); with `O=C(COc1ccc(S(=O)(=O)Nc2cccc(C(F)(F)F)c2)cc1)N1CCOCC1`, -0.84% (inactive).
Turning to `O=C(N/N=C/c1ccc([N+](=O)[O-])cc1)c1c[nH]c2ccccc12`, the Tm shift relative to glycine control is 26.3% (active).
As for `O=C(COC(=O)c1ccccc1)Nc1ccccc1Sc1ccccc1`, the Tm shift relative to glycine control is 5.64% (inactive).
For the molecule `CC(=O)Nc1ccc(S(=O)(=O)NC(C)C(=O)OCC(=O)NC2CCCC2)cc1` (centres undefined), the Tm shift relative to glycine control is 0.79% (inactive).
With `O=C(Nc1cccc(S(=O)(=O)N2CCCC2)c1)c1cncc(Br)c1` the figure was -1.22% (inactive); with `CC(=O)C1=C(C)NC(C)=C(C(C)=O)C1c1cn(-c2ccccc2)nc1-c1cccs1`, -4.58% (inactive).
As for `O=C(/C=C/c1ccco1)Nc1cccc(-c2nc3ccccc3[nH]2)c1`, the figure is 22.5% (active); as for `Cc1ccc(S(=O)(=O)NC2(C(F)(F)F)NC(=O)N(CCc3ccccc3)C2=O)cc1` (centres undefined), -0.75% (inactive).
Consider `CCOc1ccc(NC(=O)CCNC(=O)c2ccc(Br)cc2)cc1`, for which the Tm shift relative to glycine control was -4.23% (inactive).
With `O=C(CC(c1ccccc1)c1ccccc1)NCC(O)c1ccc([N+](=O)[O-])cc1` (centres undefined) the figure was -6.68% (inactive); with `COc1ccc(-c2cc(C(=O)N3CCN(Cc4ccc5c(c4)OCO5)CC3)on2)cc1OC`, -2.25% (inactive); with `CCOC(=O)C[C@H]1c2ccc(C(F)(F)F)cc2S(=O)(=O)N1c1ccccc1`, -5.05% (inactive).
Turning to `COc1cccc(C=CC(=O)C=CC=Cc2ccccc2)c1`, the Tm shift relative to glycine control is -1.98% (inactive).
As to `COc1cc(/C=C(\C#N)c2nc3ccccc3[nH]2)ccc1O`, the Tm shift relative to glycine control is 28.5% (active).
As for `CCN(CC)S(=O)(=O)c1ccc(C(=O)N2CCN(C3=NS(=O)(=O)c4ccccc43)CC2)cc1`, the figure is 0.26% (inactive); as for `CC(C)(C)NC(=O)CN(Cc1cccs1)C(=O)CNS(=O)(=O)c1ccccc1`, -2.34% (inactive); as for `O=C(CSc1nc(O)c(Cc2ccccc2)c(=O)[nH]1)Nc1nc2c(s1)CCCC2`, 0.31% (inactive).
As for `COc1ccc(OCC(=O)OCCN(C)C)cc1`, the figure is -1.53% (inactive); as for `COc1ccccc1-c1nnc2n1N=C(c1ccc(OC(F)F)c(OCC3CC3)c1)CS2`, 20.6% (active).
With `CCCn1c(N)c(N(CCOC)C(=O)C2CCCC2)c(=O)[nH]c1=O` the figure was 0.34% (inactive); with `O=C(Nc1ccccc1)c1ccc2nsnc2c1`, 1.64% (inactive); with `Cc1ccc2c(c1)C(O)(CC(=O)c1cccnc1)C(=O)N2` (centres undefined), -0.39% (inactive).
For the molecule `COc1ccc2[nH]c3c(c2c1)CCN1C(=O)C(CC(=O)NCc2cccc(C(F)(F)F)c2)C[C@H](C(=O)N2CCOCC2)[C@@]31C` (some centres undefined), the Tm shift relative to glycine control is -2.74% (inactive).
As to `COc1ccc(C2=NN(c3ccccc3)C(c3cccs3)C2)cc1` (centres undefined), the Tm shift relative to glycine control is 0.58% (inactive).
Take `O=C(Nn1cc(C(=O)N2CCN(c3ccccc3F)CC2)c2ccccc2c1=O)c1cnccn1`: the Tm shift relative to glycine control is -1.41% (inactive).
With `COc1cc2[nH]c(=S)n(Cc3ccc(F)cc3)c(=O)c2cc1OC` the figure was 16.4% (active); with `COc1cc2ccccc2cc1C(=O)Nc1ccc(S(=O)(=O)Nc2cc(C)on2)cc1`, -5.06% (inactive); with `COc1ccccc1C(=O)OCC(=O)NCCNC(=O)COC(=O)c1ccccc1OC`, -2.11% (inactive).
Take `O=C(CSCc1ccc([N+](=O)[O-])cc1)Nc1cccc(C(=O)Nc2ccccc2C(=O)O)c1`: the Tm shift relative to glycine control was 11.3% (active).
On to `CCN1C(=O)[C@H]2[C@@H](c3ccc(SC4CCCCC4)c(OC)c3)N[C@@](Cc3ccccc3)(C(=O)OC)[C@H]2C1=O`, for which the Tm shift relative to glycine control is 15.5% (active).
With `Cc1cc(C)cc(OCC(=O)OCC(=O)NC2CCCC2)c1` the figure was 1.75% (inactive); with `COC(=O)c1ccc(/C=N/OCC(=O)Nc2cc(F)ccc2F)cc1`, 1.06% (inactive); with `O=P(O)(CP(=O)(c1ccccc1)c1ccccc1)c1ccccc1O`, -4.72% (inactive).
In the case of `COc1ccc(C(CNC(=O)c2cc3c(s2)CCCC3)N2CCOCC2)cc1` (centres undefined), the Tm shift relative to glycine control was 53.2% (active).
As for `Cc1cc(NC(C)C)n2c(nc3ccccc32)c1C#N`, the figure is 0.92% (inactive); as for `O=C(O)CCCC(=O)Nc1ccccc1-n1ccnc1`, -2.48% (inactive).
As for `CNc1nccc(-c2ccc(Cl)cc2)c1C#N`, the figure is -0.74% (inactive).
In the case of `Cc1ccc(S(=O)(=O)N(C)c2ccc(OCC(=O)NC3=NCCS3)cc2)cc1`, the Tm shift relative to glycine control was -0.31% (inactive).
As to `O=[N+]([O-])c1ccccc1SNc1ccccn1`, the Tm shift relative to glycine control was 1.04% (inactive).
For the molecule `Cc1cc(N2C(=O)c3ccc(C(=O)NCc4ccccc4)cc3C2=O)no1`, the Tm shift relative to glycine control is -0.54% (inactive).
Turning to `Cc1ccc(S(=O)(=O)c2ccc(Cl)cc2)cc1S(=O)(=O)NC(C(=O)O)C(C)C` (centres undefined), the Tm shift relative to glycine control was -2.2% (inactive).
With `Cc1ccc2cc(C)c(N3CCC(C)CC3)nc2c1`, the Tm shift relative to glycine control is 3.71% (inactive).
As for `CCN(CC)CCNCc1ccc(OCc2ccc(Cl)nc2)c(OC)c1`, the figure is 8.95% (inactive); as for `COc1ccc(CN2CC(C(=O)NC3CCCCC3)CC2=O)cc1` (centres undefined), 2.45% (inactive).
As for `COc1ccc(-c2cn[nH]c2-c2ccc(OC)cc2)cc1`, the figure is 0% (inactive); as for `CC(C)S(=O)(=O)c1csc(NC(=O)Nc2ccc(Cl)cc2)c1Cl`, 24.3% (active).
As to `COc1ccc(OC)c(Nc2nc(-c3ccc(O)c(O)c3)cs2)c1`, the Tm shift relative to glycine control was 19% (active).
As to `COc1ccc2nc(/N=C(\N)NC(=O)Nc3ccccc3)nc(C)c2c1`, the Tm shift relative to glycine control was 29.4% (active).
Turning to `CN(C)C(=O)CCC(=O)N1CCCCC1C(=O)Nc1ccc(Oc2ccccc2F)cc1` (centres undefined), the Tm shift relative to glycine control was -0.77% (inactive).
With `O=C(/C=C\c1ccc2c(c1)OCO2)NC1(C(=O)Nc2ccc3c(c2)OCCO3)CCCCC1`, the Tm shift relative to glycine control is -13.2% (inactive).
With `CN1C(=O)c2cccc3c(N)ccc(c23)C1=O`, the Tm shift relative to glycine control is 11.8% (active).
As for `COc1cc(C(=O)NCCOC(=O)c2cccc(N(C)C)c2)cc(OC)c1OC`, the Tm shift relative to glycine control was 0.47% (inactive).
With `Cc1ccc(-n2nc3ccc(NC(=O)/C=C/c4ccco4)cc3n2)cc1C` the figure was 32.1% (active); with `O=C(NCCC1CCCCN1S(=O)(=O)c1cccs1)C(=O)Nc1ccc(F)cc1F` (centres undefined), 1.11% (inactive).
As for `O=C(NCCc1c[nH]c2ccccc12)C1CCN(Cc2ccc(Br)cc2)CC1`, the figure is -4.03% (inactive); as for `COc1ccc(/C=N/NC(=O)Nc2ccc3nsnc3c2)c(OC)c1`, -2.88% (inactive).
As for `CC(C)CN1CCNC(=O)C1CC(=O)N(C)CC1CCOCC1` (centres undefined), the Tm shift relative to glycine control is 0.85% (inactive).
For the molecule `Cc1cc(=O)oc2c1ccc1ccccc12`, the Tm shift relative to glycine control is 0.49% (inactive).
With `Cc1cc([N+](=O)[O-])ccc1NC(=O)c1ccc(NC(=O)C(C)C)cc1` the figure was 13.6% (active); with `CCC(CC)NC(=O)/C=C/c1cccc([N+](=O)[O-])c1`, -1.15% (inactive).
With `CC(C)CNC(=O)COC(=O)c1ccccc1OCC(=O)Nc1ccc(Br)cc1` the figure was 0.17% (inactive); with `COC(=O)C1NN=C(C(=O)c2ccc(Br)cc2)C1c1cccc(Br)c1` (centres undefined), -3.88% (inactive).
As for `O=c1c2ccccc2nc2n1C(CSCc1cccc(C(F)(F)F)c1)CS2` (centres undefined), the figure is 16.1% (active); as for `CC(Oc1ccccc1[N+](=O)[O-])C(=O)N/N=C/c1ccoc1` (centres undefined), -0.52% (inactive).
`CCOC(=O)c1c(-c2cccc(C)c2)csc1NC(=O)c1c(-c2ccccc2)noc1C`: the Tm shift relative to glycine control is -0.48% (inactive).
As for `Cc1ccc(CNC(=O)CCNS(=O)(=O)c2cccc3nonc23)cc1`, the Tm shift relative to glycine control is 17.3% (active).
As for `COc1ccc(C(CNC(=O)c2ccc(S(=O)(=O)Nc3ccccc3C)cc2)N2CCOCC2)cc1` (centres undefined), the figure is 2.35% (inactive); as for `CCn1c(SCC(=O)c2ccc3ccccc3c2)nnc1-c1cccs1`, -0.65% (inactive); as for `COc1ccc(CNC(=O)COc2cccnc2[N+](=O)[O-])cc1`, 1.77% (inactive).
For `Cc1ccc(-c2nn(-c3ccccc3)cc2/C=C/C(=O)Nc2cccc(S(N)(=O)=O)c2)cc1`, the Tm shift relative to glycine control was 28.9% (active).
Turning to `COc1ccc(S(=O)(=O)N/N=C\c2ccc(OC)c(COc3ccc(C)cc3[N+](=O)[O-])c2)cc1`, the Tm shift relative to glycine control was 7.36% (inactive).
As for `CCCNC(=O)c1cnc(-c2ccccc2)nc1-c1ccccc1`, the figure is -1.35% (inactive).
As for `O=C(c1cc(-c2ccc(Cl)s2)nc2ccccc12)N1CCOCC1`, the Tm shift relative to glycine control is -0.91% (inactive).
